Data taken from PubChem BioAssay (Tox21).
Inconclusive results are not listed. Activity calls are given as the source filed them. Unless noted, calls follow the shape of the full dose curve.

Legend:
[1] = qHTS assay to identify small molecule agonists of the vitamin D receptor (VDR) signaling pathway - cell viability counter screen (AID 743224; active = well fitted curve in the direction sought with a large enough effect in the repeat runs; an effect the other way counts as inactive or inconclusive; also: % is scaled to controls: 0 for no effect and ±100 for the full control effect; nearly all actives have a fitted effect of over 50% in size); details: VDR-bla HEK293T viability, CellTiter-Glo luminescence, 16 h; series mostly up to 62.6 µM
How it was run: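 Here cell health was gauged by luminescent ATP detection (CellTiter-Glo, 30 min RT) in VDR-bla cells that had been incubated with test compounds for 16 h at 37C and 5% CO2.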

[2] = qHTS assay to identify small molecule antagonists of the vitamin D receptor (VDR) signaling pathway - cell viability counter screen (AID 743225; active = well fitted curve in the direction sought with a large enough effect in the repeat runs; an effect the other way counts as inactive or inconclusive; also: % is scaled to controls: 0 for no effect and ±100 for the full control effect; nearly all actives have a fitted effect of over 50% in size); details: VDR-bla HEK293T viability, CellTiter-Glo luminescence, 16 h; series mostly up to 61 µM
How it was run: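 Luminescent cell viability (CellTiter-Glo) in VDR-bla HEK 293T cells after 16 h compound exposure at 37C in the presence of 3 nM final 1-alpha,25-dihydroxy vitamin D3.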

[3] = qHTS assay to identify small molecule agonists of the NFkB signaling pathway (AID 1159509; active = well fitted curve in the direction sought with a large enough effect in the signal ratio in the repeat runs, not every such curve was filed as active; the % refers to the signal ratio; also: % is scaled to controls: 0 for no effect and ±100 for the full control effect); details: NFkB-bla ME-180 cells, beta-lactamase FRET ratio, 5 h; series mostly up to 61 µM
How it was run: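 ME-180 NFkB-bla, 2,000 cells/well, overnight plating; cpd pinned in DMSO, 5 h 37 C; B/G FRET substrate 1.5 h RT; ex 405, em 460/530 nm.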

[4] = qHTS assay to identify small molecule agonists of the NFkB signaling pathway - cell viability counter screen (AID 1159515); details: NFkB-bla ME-180 viability, CellTiter-Glo luminescence, 5 h; series mostly up to 61 µM; also: % is scaled to controls: 0 for no effect and ±100 for the full control effect; nearly all actives have a fitted effect of over 55% in size
How it was run: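 5 hr compound treatment of NFkB-bla ME-180 cells (2,000/well, seeded overnight beforehand), followed by reporter substrate for 1.5 hr. CellTiter-Glo added afterward; luminescence after 30 min RT.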

[5] = qHTS assay to identify small molecule agonists of the endoplasmic reticulum stress response signaling pathway (AID 1159516; active = well fitted activation curve with a large enough effect in the signal ratio in the repeat runs, not every such curve was filed as active; the % refers to the signal ratio; also: % is scaled to controls: 0 for no effect and ±100 for the full control effect); details: ESRE-bla HeLa, ER stress beta-lactamase reporter, 5 h; series mostly up to 61 µM
How it was run: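 Reporter HeLa cells (ESRE-beta-lactamase) underwent 5 hr compound incubation at 37 C and 5% CO2 in quantitative HTS format. Detection followed 2 hr of FRET substrate loading at room temperature.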

[6] = qHTS assay to identify small molecule agonists of the endoplasmic reticulum stress response signaling pathway - cell viability counter screen (AID 1159517); details: ESRE-bla HeLa viability, CellTiter-Glo luminescence, 5 h; series mostly up to 61 µM;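 also: HeLa cells carrying an ER stress response element beta-lactamase reporter; % is scaled to controls: 0 for no effect and ±100 for the full control effect; nearly all actives have a fitted effect of over 50% in size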
How it was run: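 ESRE-bla HeLa cells, 1,500 per well, seeded overnight then treated with compounds for 5 hr at 37 C. After the beta-lactamase read, viability in the same wells is measured by CellTiter-Glo luminescence after 30 min at room temperature.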

[7] = qHTS assay to identify small molecule antagonists of the retinoid-related orphan receptor gamma (ROR-gamma) signaling pathway - cell viability counter screen (AID 1159520; active = well fitted curve in the direction sought with a large enough effect in the repeat runs; an effect the other way counts as inactive or inconclusive; also: % is scaled to controls: 0 for no effect and ±100 for the full control effect; nearly all actives have a fitted effect of over 50% in size); details: Tet-on RORgamma CHO cells viability, ATP luminescence, 16 h; series mostly up to 92.4 µM
How it was run: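 Tet-on ROR gamma CHO cells were given compounds for 2 hr, then doxycycline hyclate at 1 uM final, and incubated 16 hr at 37 C. Viability was measured as ATP content by CellTiter-Glo luminescence.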

[8] = qHTS assay to identify small molecule agonists of the AP-1 signaling pathway - cell viability counter screen (AID 1159525); details: ME-180 AP-1-bla cells viability, ATP luminescence, 5 h; series mostly up to 76.8 µM; also: nearly all actives have a fitted effect of over 55% in size
How it was run: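 AP-1-bla ME-180 cells in Opti-MEM with 0.5% dialyzed FBS, compound exposure 5 h at 37 C in 15-point titration. Viability read in the same wells as ATP content by CellTiter-Glo luminescence, normalised to tetra-n-octylammonium bromide and DMSO controls.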

[9] = qHTS assay to identify small molecule agonists of the AP-1 signaling pathway (AID 1159526); details: ME-180 (cervical carcinoma) AP-1-bla reporter, beta-lactamase FRET ratio, 5 h; series mostly up to 76.8 µM; also: % is scaled to controls: 0 for no effect and ±100 for the full control effect
[10] = molecular target: Nuclear receptor ROR-gamma (Homo sapiens) (UniProt P51449); experiment: qHTS assay to identify small molecule antagonists of the retinoid-related orphan receptor gamma (ROR-gamma) signaling pathway (AID 1159521; active = well fitted curve in the direction sought with a large enough effect in the repeat runs; an effect the other way counts as inactive or inconclusive); details: Tet-on RORgamma CHO cells, RORE-luciferase, 16 h; series mostly up to 92.4 µM
How it was run: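 CHO cells expressing RORγ under a TET-on promoter, luciferase under RORE control. Dox 1 uM final, 16 h; compounds added 2 h prior. Luminescence decrease measured.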

C=CCCCCCCCCCCCC
inactive: Potency [1] | outcome [2] | outcome [3] | outcome [4] | outcome [5] | Potency [6] | outcome [7] | outcome [8] | outcome [9]

O=S(=O)(O)c1ccc2cc(O)c(S(=O)(=O)O)cc2c1
inactive: Potency [1] | outcome [2] | outcome [3] | outcome [4] | outcome [5] | Potency [6] | outcome [7] | outcome [10] | outcome [9]

CC(=C(CCOC(=O)C(C)C)SSC(CCOC(=O)C(C)C)=C(C)N(C=O)Cc1cnc(C)nc1N)N(C=O)Cc1cnc(C)nc1N
inactive: Potency [1] | outcome [2] | outcome [3] | outcome [4] | outcome [5] | Potency [6] | outcome [7] | outcome [8] | outcome [9]

CC(=O)Nc1cccc(C)c1
inactive: Potency [1] | outcome [2] | outcome [3] | outcome [4] | outcome [5] | Potency [6] | outcome [7] | outcome [9]

Cc1ccccc1N=O
inactive: outcome [2] | outcome [3] | outcome [4] | outcome [5] | Potency [6] | outcome [7] | outcome [8] | outcome [9]

On1nnc2ccccc21
inactive: Potency [1] | outcome [2] | outcome [3] | outcome [4] | outcome [5] | Potency [6] | outcome [7] | outcome [10] | outcome [9]

CC/C=C\CC1=C(C)CCC1=O
inactive: Potency [1] | outcome [3] | outcome [4] | outcome [5] | Potency [6] | outcome [10] | outcome [8] | outcome [9]

N[C@@H](CCC(=O)N[C@@H](CS)C(=O)NCC(=O)O)C(=O)O
inactive: Potency [1] | outcome [2] | outcome [3] | outcome [4] | outcome [5] | Potency [6] | activity, negative = cytotoxicity [7] 4.19% [at 19 µM] | viability change, negative = cytotoxic [8] 4.13% [at 15.8 µM] | activation [9] 1.13% [at 15.8 µM]

CCCCC(CC)COCCO (stereo unspecified)
inactive: Potency [1] | outcome [3] | outcome [4] | outcome [5] | Potency [6] | outcome [10] | outcome [8] | outcome [9]

Cc1ccccc1C(=O)Nc1ccc(C(=O)N2CCCC(N(C)C)c3ccccc32)cc1 (stereo unspecified)
inactive: Potency [1] | outcome [2] | outcome [3] | outcome [4] | outcome [5] | Potency [6] | outcome [7] | outcome [10] | outcome [9]

CCCCOC(=O)c1ccccc1
inactive: Potency [1] | outcome [2] | outcome [3] | outcome [4] | outcome [5] | Potency [6] | outcome [7] | outcome [10] | outcome [9]

CCCCCOC(=O)CCC
inactive: outcome [2] | outcome [3] | outcome [4] | outcome [5] | Potency [6] | outcome [7] | outcome [8] | outcome [9]

CCN(C)C(=O)Oc1cccc([C@H](C)N(C)C)c1
inactive: Potency [1] | outcome [3] | outcome [4] | outcome [5] | Potency [6] | outcome [7] | outcome [9]

O=C(Nc1ccc(Cl)c(Cl)c1)C1CC1
inactive: outcome [2] | outcome [3] | outcome [4] | outcome [5] | outcome [7] | outcome [10] | outcome [8] | outcome [9]

N[C@@H](COP(=O)(O)O)C(=O)O
inactive: Potency [1] | outcome [2] | outcome [3] | outcome [4] | outcome [5] | activity, negative = cytotoxicity [7] -0.691% [at 19 µM] | activity change, negative = inhibition [10] -15% [at 19 µM] | viability change, negative = cytotoxic [8] 11.4% [at 15.8 µM] | activation [9] -0.856% [at 15.8 µM]

NCCS
inactive: outcome [2] | outcome [3] | outcome [4] | outcome [5] | Potency [6] | outcome [10] | outcome [8] | outcome [9]

CC(C)C(=O)OCCc1ccccc1
inactive: outcome [2] | outcome [3] | outcome [4] | outcome [5] | Potency [6] | outcome [10] | outcome [9]

BrCCCCCBr
inactive: Potency [1] | outcome [2] | outcome [3] | outcome [4] | outcome [5] | outcome [7] | outcome [10] | outcome [8] | outcome [9]

COCCc1ccc(OCC2CO2)cc1 (stereo unspecified)
inactive: Potency [1] | outcome [2] | outcome [3] | outcome [4] | outcome [5] | Potency [6] | outcome [10] | outcome [8] | outcome [9]

COC(=O)C1CC(=O)C(C(=O)OC)CC1=O (stereo unspecified)
inactive: viability change, negative = cytotoxic [2] 3.99% [at 6.95 µM] | activation [3] 0.23% [at 6.95 µM] | activity, negative = cytotoxic [4] 4.94% [at 6.95 µM] | activation [5] 4.12% [at 6.95 µM] | activity, negative = cytotoxicity [7] 6.36% [at 8.39 µM] | activity change, negative = inhibition [10] 0.663% [at 8.39 µM] | viability change, negative = cytotoxic [8] 2.24% [at 6.97 µM] | activation [9] 1.04% [at 6.97 µM]

CC(CN)CC(C)(C)CCN (stereo unspecified)
inactive: outcome [2] | outcome [3] | outcome [4] | outcome [5] | outcome [7] | outcome [10] | outcome [8] | outcome [9]
